About 3,300 (0.89%) of roughly 370,000 compounds were called active. Many of the other results were omitted from the sample, so actives are more common in it than they were. Unmarked numbers belong to inactive results.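 Rule for the calls: active = activation above the mean of all tested compounds plus 3 SD, computed per campaign excluding outliers beyond control limits (cut at about 13% in these data); inactive = the rest.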
Each compound was assayed against Kallikrein-7 (Homo sapiens) (UniProt P49862) (assay: activation of human kallikrein-7 proenzyme – biochemical, fluorescence intensity, primary screen (AID 652039)). Settings: purified proKLK7, EDANS-DABCYL substrate fluorescence; at 7 µM; active compounds read high; 100% is mature enzyme control, 0% vehicle.
Sequence of Kallikrein-7 (Homo sapiens) (P49862 whole entry, looked up): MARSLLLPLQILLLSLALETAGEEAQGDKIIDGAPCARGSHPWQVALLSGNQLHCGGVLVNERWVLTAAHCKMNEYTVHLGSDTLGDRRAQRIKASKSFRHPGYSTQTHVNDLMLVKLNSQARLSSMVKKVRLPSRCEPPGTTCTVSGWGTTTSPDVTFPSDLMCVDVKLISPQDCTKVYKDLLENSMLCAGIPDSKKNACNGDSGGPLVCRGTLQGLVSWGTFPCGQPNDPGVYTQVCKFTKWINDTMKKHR

SMILES	activation
Cc1cc(=O)oc2c3c(cc(OCC(=O)NCc4ccccn4)c12)OC(C)(C)CC3	12.5%
CCN1CCc2c(C#N)c(NCc3ccccc3)nc(NCCO)c2C1	14.3% (active)
CN(CCNC(=O)c1cc2c(-c3ccccc3F)nn(C)c2s1)C1CCCCC1	-1.03%
CC(=O)N1CCN(S(=O)(=O)c2cccc(C(=O)NC3CCC(C)CC3)c2)CC1 (centres undefined)	-0.34%
Cc1ccc(-n2c(COc3ccccc3)nnc2SCC(=O)Nc2ccc3c(c2)OCCO3)cc1	0.98%
Cc1ccc(CCn2c3c(c4ccccc42)CN(C)CC3)cn1	-0.24%
CCOC(=O)c1c(NC(=S)Nc2ccccc2)sc2c1CCN(C)C2	33.8% (active)
COc1ccc(C#CCNCc2ccc(OC)cc2OC)cc1	0.52%
Cc1ccc(OCc2nnc(NC(=O)OCC(C)C)s2)cc1	-0.08%
Cc1ccccc1N1CCN(C2CCCN(C(=O)c3cn4c(C)cccc4n3)C2)CC1 (centres undefined)	0.45%
CCOC(=O)c1cc(-c2ccc(Cl)s2)nc2c1c(C)nn2C	-3.83%
C=CCN1C(=O)[C@@H](CC(=O)N2CCN(C(=O)OCC)CC2)[C@]2(C(=O)OCC)CCCCC/C=C/12	0.05%
CCOC(=O)C1=C(C)OC(N)=C(C#N)C1c1cncc(-c2ccc(F)cc2)c1 (centres undefined)	0.49%
COC(=O)[C@]12C[C@H](CC(=O)N3CCOCC3)C(=O)N(Cc3ccc(Cl)cc3Cl)C1=C[C@H](COCc1ccccc1)O[C@@H]2C	0.05%
Cc1cc(OCC(=O)NCC(O)c2ccccc2)c2c(C)c(C)c(=O)oc2c1 (centres undefined)	0.58%
COc1cccc(NC(=O)CN(C)C(=O)Cc2ccc(Cl)cc2Cl)c1	-0.14%
COc1ccc(C(=O)/C=C/c2ccc(-c3ccccc3)cc2)cc1CSCC(=O)O	-2.22%
COc1ccc(-n2c(COc3ccc(C)cc3)nnc2SCC(=O)Nc2ccc(Oc3ccccc3)cc2)cc1	-0.88%
CCOC(=O)[C@]12CCCCC/C=C\1N(Cc1ccc(OC)cc1)C(=O)[C@H]2CC(=O)N1CCOCC1	0.31%
C[C@@H](NC(=O)c1ccccc1OCC(=O)Nc1ccc(I)cc1)C(=O)N(C)Cc1ccccc1	-0.35%
CCN(CC)CCCC(C)n1c2nc(=O)[nH]c(=O)c-2nc2cc(Cl)ccc21 (centres undefined)	75.5% (active)
COc1ccc(-c2cc3n(n2)CCc2nc4ccccc4n2-3)cc1	0.02%
C[C@@H]1ON(C)[C@H]2C[C@H]3c4[nH]c5cccc(-c6ccc7c(c6)OCO7)c5c4CCN3C[C@@H]12	0.38%

SMILES	activation
CC(C)CNS(=O)(=O)CC1NCCc2ccccc21 (centres undefined)	-0.37%
O=C1Nc2ccccc2OC1CC(=O)N1CCCCCCC1 (centres undefined)	0.05%
CCN(CC(=O)Nc1c(F)cccc1F)C(=O)c1ccc(-c2ccccc2)cc1	0.37%
O=C(NCc1cccs1)C1CCCN(S(=O)(=O)c2ccc([N+](=O)[O-])cc2)C1 (centres undefined)	-0.47%
CC(C)N1CCCCC(NC(=O)C(C)(C)C)C1=O (centres undefined)	-0.28%
Cc1cccc(C)c1NC(=O)C(c1ccccc1)N1CC(=O)Nc2ccccc21 (centres undefined)	16.4% (active)
COC(=O)C1CN(Cc2cn(Cc3ccc(F)cc3)nn2)CCS(=O)(=O)N1Cc1ccc(Cl)cc1 (centres undefined)	-0.37%
CCCOc1ccc2c3c(c(=O)oc2c1OCCC)CCC3	-1.41%
CCNC(=S)Nc1ccc2c(c1)c(=O)n(C)n2Cc1ccc(Cl)cc1	21.2% (active)
CCCCCC(=O)Nc1ccc(-c2cn3cccnc3n2)cc1	52.5% (active)
CCOC(=O)c1[nH]c2ccc(OC)cc2c1NC(=O)CCN1CCN(Cc2ccccc2)CC1	13.4% (active)
CCCc1cc(=O)oc2c(C)c(OCC(=O)Nc3ccccn3)ccc12	-0.69%
Cc1ccc(C(=O)N(Cc2ccccn2)CC2CCCO2)cc1 (centres undefined)	-0.88%
Cc1ccccc1CN1CCCCC(NC(=O)Nc2ccccc2F)C1=O (centres undefined)	0.62%
CCCC[C@H](C(=O)N(CC)c1ccccc1)[C@@H](O)c1ccc2ccccc2c1	0.3%
O=C1c2ccccc2NC(c2ccccc2O)N1NS(=O)(=O)c1ccccc1 (centres undefined)	6.73%
COC(=O)c1cc(S(=O)(=O)N2CCN(c3ccccc3C)CC2)cn1C	0.47%
CN(C)c1ccc(C2Nc3ccccc3C(=O)N2NS(=O)(=O)c2ccccc2)cc1 (centres undefined)	4.94%
Cc1ccc(C(=O)c2coc3ccc(O)c(CN(C)C)c23)cc1	0.08%
COc1ccc(-c2cc(=O)oc3cc(OCC(=O)N(C)C4CCS(=O)(=O)C4)ccc23)cc1 (centres undefined)	-0.13%
COc1ccc(S(=O)(=O)n2cnc3ccccc32)c(C)c1	-0.43%
O=C(CSc1nnc(-c2ccccn2)n1-c1ccc(Cl)cc1)Nc1ccccc1-c1ccccc1	0.1%
CN(CC(=O)NCCc1ccccn1)S(=O)(=O)c1ccc(Cl)cc1	0.31%

SMILES	activation
Cc1[nH]c(=O)c(C(=O)/C=C/c2ccccc2)c2c1CCCC2	-0.01%
CC(CCN1CCC(C(O)(c2ccccc2)c2ccccc2)CC1)Oc1ccc(C(F)(F)F)cc1 (centres undefined)	-0.17%
Nc1ccc2nn(-c3ccc(Cl)cc3)nc2c1	64.3% (active)
CCN(CC(=O)Nc1c(F)cccc1F)C(=O)c1ccc(-c2ccc(C(C)=O)cc2)o1	13.8% (active)
CN1C[C@]2(C=C3CCCCC3n3c(=O)n(-c4ccccc4)c(=O)n32)N=C1NC(=O)c1ccccc1 (some centres undefined)	0.02%
CCCN(CC(=O)NC(=O)NC1CCCCC1)CC(=O)Nc1cc(Cl)ccc1Cl	24.4% (active)
Cc1cc(C(F)(F)F)c(C#N)c(SCC(=O)NC2CC2)n1	-0.4%
C#CCN([C@H](C(=O)OC)C(C)CC)S(=O)(=O)c1ccccc1Br (some centres undefined)	0.19%
COc1cccc(NC(=O)CN(C)C(=O)/C=C/c2cc(OC)ccc2OC)c1	58% (active)
O=C(CCS(=O)(=O)c1ccccc1)Nc1ccc(Cl)c(Cl)c1	0.23%
Cc1nc2ccccc2nc1CC(O)(c1ccccc1)c1ccccc1	-0.46%
CCOC(=O)[C@]12CCCC3=C1N(CCC3)C(=O)[C@@H](CC(=O)NCc1cccs1)C2	-0.54%
O=C1CC[C@@H](COc2ccc3[nH]cc(-c4ccccc4)c3c2-c2ccccc2)N1	-1.38%
COP(=O)(O)CNC(=O)OCc1ccccc1	-0.07%
COc1cccc(C(=O)OCc2cc(=O)oc3c(C)c(C)ccc23)c1OC	0.12%
Cc1ccc(S(=O)(=O)N2CCC(C(=O)OCC(=O)N3CC(=O)Nc4ccccc43)CC2)cc1	0.15%
O=C(NCc1cccnc1)c1cc(S(=O)(=O)N2CCOCC2)c(Cl)cc1Cl	-0.01%
CCOC(=O)C1=C(C)NC2=C(C(=O)CC(C)(C)C2)C1c1ccc2c(c1)OCO2 (centres undefined)	0.13%
CCOC(=O)C1CCCN(C(=O)c2cccc(S(=O)(=O)N3CCOCC3)c2)C1 (centres undefined)	-0.32%
COc1cc(NC(=O)C2CCCN(S(=O)(=O)c3ccc(C(C)(C)C)cc3)C2)cc(OC)c1 (centres undefined)	0.22%
CCCCN(CC)CCNC(=O)CCNC(=O)Cn1ccc2ccccc2c1=O	-0.2%
COc1ccc(CCNC(=O)c2cc3sccc3n2C)cc1OC	-0.31%
CCOC(=O)[C@]12CCCC3=C1N(CCC3)C(=O)[C@@H](CC(=O)N1CCSCC1)C2	-0.2%

SMILES	activation
FC(F)(F)Oc1ccc(-c2cn3cccnc3n2)cc1	34.6% (active)
Cc1ccc(S(=O)(=O)c2cc3c(=O)n4cccc(C)c4nc3n(CCc3ccccc3)c2=N)cc1C	0.37%
O=C(OC12CCCN(C1)/C(=C/c1ccccc1)C2)c1ccco1 (centres undefined)	0.07%
CN(C(=O)c1cc2c(=O)n3ccccc3nc2s1)C1CCCCC1	25.8% (active)
COC(=O)[C@@]12CCCCC=C1N(CCc1ccc(Cl)cc1)C(=O)[C@H]2CC(=O)NCc1ccc(OC)c(OC)c1	-0.01%
Cc1cc(=O)oc2c(C)c(OCC(=O)NCCN3CCOCC3)ccc12	-0.44%
Clc1ccc(-c2cccc3nccn23)cc1	25% (active)
COc1cc2c(cc1OC)CC1(CCCCC1)N=C2	165% (active)
Cc1nc(N2CCOCC2)nc2c1CCCC2	0.32%
CC(c1c[nH]c2ccccc12)c1c(-c2ccccc2)n(C)c2ccccc12 (centres undefined)	-7.26%
O=C(NC1CCCC1)C1CSCCS(=O)(=O)N1Cc1ccccc1 (centres undefined)	0.33%
CCn1c(SCC(C)=O)nc2sc3c(c2c1=O)CCCC3	0.36%
COc1ccc(-n2c(COc3ccccc3)nnc2SCC(=O)Nc2ccc3c(c2)OCO3)cc1	0.59%
O=C(OC1CCOC1=O)c1ccc(-c2nc3ccccc3s2)s1 (centres undefined)	25.6% (active)
COc1ccc2c(c1)CCc1cn3ncc(C#N)c3nc1-2	47% (active)
CCc1ccccc1NC(=O)CSc1nnc(-c2cccs2)o1	0.68%
COCCCn1c(C(=O)NC2CCCCC2)cc2c(=O)n3cccc(C)c3nc21	-0.55%
COc1ccc(-n2c(SCC(=O)Nc3ccc4c(c3)OCCO4)nnc2-c2ccc(Cl)cc2)cc1	-0.65%
CCCSc1ncccc1C(=O)O	0.67%
Cn1cccc1/C=N/NC(=O)CNc1cccc2ccccc12	22.8% (active)
